The list is not random: actives were taken first. Their share in the collection is about 10%.
FLuc inh: inhibitors of firefly (Photinus pyralis) luciferase; P08659; purified P. pyralis luciferase, luminescence, biochemical; Potency, µM (series often up to 115 µM), hits mostly inhibitors; actives 2.5% (n = 76,000); further: nearly all actives have a fitted effect of over 65% in size
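Purified P. pyralis luciferase (10nM final) in 50mM Tris acetate pH 7.5, 10mM Mg acetate, 0.01% Tween-20, 0.05% BSA with 10uM D-luciferin and 10uM ATP. Compounds titrated qHTS. Luminescence imaged on CCD.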
GPT2 inh: GPT2 alanine aminotransferase inhibition; Q8TD30; actives 0.25% (n = 100,000); Potency, µM (titrated, usually from 57.7 µM), without a hit: at the top dose activity change, negative = inhibition, hits mostly inhibitors; Recombinant GPT2, coupled pyruvate oxidase/HRP Amplex Red fluorescence; further: nearly all actives have a fitted effect of over 60% in size
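Recombinant GPT2 (10ng/uL) with 250uM a-KG and 2mM L-alanine, 30 min at room temperature, in HEPES pH 7.5 buffer. Pyruvate detected by pyruvate oxidase/HRP/Amplex Red fluorescence after 30 min in the dark; AOA (50uM) as positive control.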
3T3 cytotox: NIH 3T3 cell cytotoxicity; actives 4.3% (n = 94,000); AID 1345082; NIH 3T3 viability, CellTiter-Glo ATP luminescence, 48-72 h; Potency, µM (titrated, usually from 96.7 µM), inactives show at the top dose activity change, negative = cytotoxicity, most hits filed as inhibitors; further: nearly all actives have a fitted effect of over 55% in size
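Cells were seeded at 400 per well, treated with pin-transferred compound, and kept 48 or 72 hr at 37 °C before CellTiter-Glo addition and luminescence imaging of cellular ATP.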
NPR1 antag: human Npr1 receptor antagonism; actives 1.6% (n = 76,000); Potency, µM (top dose mostly 46.3 µM), for the others: at the highest dose activity change, negative = inhibition, hits mostly inhibitors; HEK293 hNpr1 GloSensor cGMP, ANP-stimulated luminescence; P16066; calls by dose curve; further: nearly all actives have a fitted effect of over 60% in size
Target sequence (P16066 whole entry, looked up): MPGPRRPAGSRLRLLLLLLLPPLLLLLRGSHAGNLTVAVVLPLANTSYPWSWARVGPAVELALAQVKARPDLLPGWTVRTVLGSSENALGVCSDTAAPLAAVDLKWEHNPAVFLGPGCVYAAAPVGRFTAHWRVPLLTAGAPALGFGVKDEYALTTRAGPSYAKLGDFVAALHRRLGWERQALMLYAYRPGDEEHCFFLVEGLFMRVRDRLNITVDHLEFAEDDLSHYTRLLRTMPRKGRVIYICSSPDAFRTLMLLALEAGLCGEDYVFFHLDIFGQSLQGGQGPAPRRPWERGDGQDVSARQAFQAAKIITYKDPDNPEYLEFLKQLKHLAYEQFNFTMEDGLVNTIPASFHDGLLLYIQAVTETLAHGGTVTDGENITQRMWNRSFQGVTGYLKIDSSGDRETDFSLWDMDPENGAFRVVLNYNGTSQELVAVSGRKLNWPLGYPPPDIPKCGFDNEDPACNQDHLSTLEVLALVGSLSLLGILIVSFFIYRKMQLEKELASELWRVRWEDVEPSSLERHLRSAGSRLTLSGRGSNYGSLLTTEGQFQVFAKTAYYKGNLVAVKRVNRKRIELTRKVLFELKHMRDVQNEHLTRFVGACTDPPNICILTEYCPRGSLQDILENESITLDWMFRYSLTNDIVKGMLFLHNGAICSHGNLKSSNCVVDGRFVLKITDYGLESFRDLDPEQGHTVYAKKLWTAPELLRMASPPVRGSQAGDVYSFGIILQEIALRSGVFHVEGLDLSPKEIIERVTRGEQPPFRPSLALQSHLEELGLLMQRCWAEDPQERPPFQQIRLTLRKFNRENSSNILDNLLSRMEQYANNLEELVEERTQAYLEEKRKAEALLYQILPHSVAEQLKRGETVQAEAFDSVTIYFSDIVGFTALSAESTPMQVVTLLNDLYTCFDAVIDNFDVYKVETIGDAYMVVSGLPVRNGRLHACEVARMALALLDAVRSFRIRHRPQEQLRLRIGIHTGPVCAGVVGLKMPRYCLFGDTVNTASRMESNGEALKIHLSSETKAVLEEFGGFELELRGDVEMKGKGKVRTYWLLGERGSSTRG
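HEK293 cells stably expressing human Npr1 and cGMP GloSensor pGS-40F, loaded 2 h with 2% GloSensor reagent, given compound 30 min at room temperature. Luminescence read before and 20 min after 0.1 nM hNppA.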
HEK cytotox: HEK 293 cell cytotoxicity | HEK 293 viability, ATP luminescence (CellTiter-Glo), 48-72 h | actives 6.6% (n = 94,000) | Potency, µM (highest dose often 115 µM), for inactives: at the top dose activity change, negative = cytotoxicity, most hits filed as inhibitors; further: nearly all actives have a fitted effect of over 60% in size
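HEK 293 cells seeded at 250 cells/well were exposed to compound for 48 or 72 hr at 37 degree Celsius. Viability taken as ATP content by CellTiter-Glo luminescence.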
* hit, by the source's call; i = inactive; ? = inconclusive; nt = no result shown; [ ] = another dose, or the depositor's remark. Unless noted, the call rests on the fitted dose curve; in most records, active means well fitted curve in the direction sought with a large enough effect; inconclusive means small, poorly fitted or top-dose-only effect, or another doubt; inactive means no such curve, though single readings can be large; an effect the other way counts as inactive or inconclusive. On the % scale 0 is the no-effect control and ±100 the full control effect; potency means the concentration at half of the fitted maximal effect.

SMILES	FLuc inh	GPT2 inh	3T3 cytotox	NPR1 antag	HEK cytotox
Cc1ccc(C(=O)N2CCC(Cc3nc(C(C)C)no3)CC2)cc1C	i	2%	45µM*	?	?
CSCCNC(=O)c1cc(-c2cccc(C(F)(F)F)c2)c2cccn2n1	nt	-22%	?	nt	?
CC(=O)N1CCC(N2C[C@@H]3C[C@H]2C(=O)N(Cc2ccc(OC(F)(F)F)cc2)c2ccccc2O3)CC1	i	4%	?	-1%	?
CC1=C[C@@H](CN2CCN(c3ccccc3)CC2)[C@H](C(C)C)C[C@H]1Cc1nnc(-c2cncn2C)o1	i	2%	?	0%	35µM*
CCc1cc(=O)n(CC(=O)N2CCN(c3ccc(F)cc3)CC2)c(N2CCOCC2)n1	i	2%	?	-16%	25µM*
COc1ccc(NC(=O)N2CCc3c(C(=O)NCCCN(C)C)cccc32)cc1	35µM*	-3%	-5%	-1%	-7%
CC1=C[C@@H](CN2CCN(CCO)CC2)[C@H](C(C)C)C[C@H]1Cc1nnc(-c2ccncc2)o1	i	?	?	1%	45µM*
COc1ccc(-n2c(=O)c3c(n2Cc2ccccc2)CN(C(=O)C2CCC(OC)CC2)CC3)cc1 (centres undefined)	i	i	?	1%	-6%
CC(C)(Oc1nn(Cc2cccc(Cl)c2)c2ccccc12)C(=O)NCc1cnccn1	i	0%[88.5 µM]	?	-23%[70.6 µM]	89µM*
CN(C)CC(=O)N1CC(F)(F)C[C@H]1c1nc(-c2ccncc2)no1	i	?	-13%	2%	-6%
Cc1ccc(-c2nc(CNC(=O)C(C)(C)N)[nH]c2-c2ccccn2)cc1	i	-13%	-2%	3%	?
CNC(=O)c1cccc(-c2cnc3[nH]cc(CC(=O)N4CCC(OC)CC4)c3c2)c1	?	i	89µM*	2%[70.6 µM]	-24%[172 µM]
O=C(NCc1cccnc1)c1ccc(N2CCC(NCCCn3ncc4ccccc43)CC2)cc1	i	2%	18µM*	-2%	?
O=C(CCc1c[nH]c2ccccc12)N1CCC[C@H]1c1nc(-c2ccc(F)cc2)n[nH]1	nt	i	?	nt	40µM*
CSc1ccc(-c2cccc(CN3CCC(N[S+](=O)([O-])CCC(F)(F)F)CC3)c2)cc1	nt	nt	?	nt	-22%
COCC1CN(Cc2ccc(Br)s2)CC12CCNCC2 (centres undefined)	?	?	?	-3%	?
Cc1ccsc1C(=O)N1CCC2(CC1)CC(N(C(=O)c1ccccc1)C1CC1)CCO2 (centres undefined)	i	0%	?	-7%	50µM*
Cc1cc(Cl)c2oc(C(=O)N(Cc3c(C)nn(C)c3C)C3CC3)c(C)c2c1	28µM*	i	?	7.9µM*	?
Cc1ccc(-c2cc(N3CCCN(C(=O)C(C)Oc4ccccc4)CC3)n[nH]2)cc1C (centres undefined)	i	?	?	-19%	?
C=CCN1C[C@@H]2C[C@@H](C(N)=O)N(C(=O)CC3CCCC3)c3cccc(c32)[S+]1(=O)[O-]	nt	i	?	nt	?
CNc1cc(C)nc(N2CCN(Cc3ccc(C)cc3)C(CCO)C2)n1 (centres undefined)	i	i	?	-12%	?
Cc1cccc(N(C)C(=O)Cn2cccc2-c2nc(-c3ccccc3)no2)c1	?	4%	?	-2%	71µM*
CC1=C[C@@H](CN2CCC(C(N)=O)CC2)[C@H](C(C)C)C[C@H]1Cc1nnc(-c2ccc(N(C)C)cc2)o1	i	4%	35µM*	5%	40µM*
CCOCC1(C)COc2ccc(C(=O)Nc3ccccn3)cc2N1 (centres undefined)	16µM*	-3%[88.5 µM]	?	?	?
CC(C)(C)c1ccc(-c2cc(C[C@H]3CNCC[C@H]3CC(=O)N3CCOCC3)no2)cc1	i	-4%[88.5 µM]	?	3%[70.6 µM]	25µM*
SMILES	FLuc inh	GPT2 inh	3T3 cytotox	NPR1 antag	HEK cytotox
CC(C)(C)c1nnc2ccc(C(=O)NC3CCCCC3)cn12	nt	-1%[88.5 µM]	-29%[138 µM]	nt	0%[172 µM]
CC(=O)Nc1ccc(C2(C(=O)N(C)Cc3ccccc3)CCCCC2)cc1	i	i	?	2%	50µM*
CC1(c2ccccc2)N(Cc2ccccc2C#N)C(=O)OC12CCN(C(=O)Cc1ccc(O)cc1)CC2 (centres undefined)	i	i	11µM*	1%	-23%
COc1ccc(C2Cn3cnc(C(=O)N4CCC(C(=O)NCc5ccco5)CC4)c3CO2)cc1 (centres undefined)	i	i	i	-7%	4%
CN(C)CCN1CCN(c2cc(C3CC(N)C3)nc(N)n2)CC1 (centres undefined)	i	-2%	-1%	4%	0%
c1ccc(-c2noc(-c3ccccc3OC3CNC3)n2)cc1	22µM*	-5%	28µM*	?	?
COc1cccc(CN2C(=O)OC3(CCN(C(C)=O)CC3)C2(C)c2cccnc2)c1 (centres undefined)	i	i	89µM*	2%[70.6 µM]	-1%[172 µM]
O=C(Nc1cccc(C(F)(F)F)c1)c1nc2c(o1)CCN(CC1CC1)CC2	i	-19%[88.5 µM]	?	0%[70.6 µM]	?
CCn1c2c(c(=O)n1Cc1ccccc1)CCN(C(=O)c1cccnc1)C2	i	i	50µM*	5%[70.6 µM]	i
COc1ccc(-c2cc(C(=O)NCC(C)C)c3cnn(C)c3n2)cc1	nt	4%[88.5 µM]	?	nt	?
COc1cccc(CNC(=O)Nc2cccc(-c3ccc(N4CCCCC4)nn3)c2)c1	0.25µM*	-9%	?	10µM*	32µM*
COc1ccccc1CNC(=O)C1CCN(c2nccc(Nc3ccc(C)cc3)n2)CC1	nt	i	?	nt	?
CC1=C[C@@H](CNS(=O)(=O)c2cccs2)[C@H](C(C)C)C[C@H]1CC(=O)NCCN1CCOCC1	i	-3%	25µM*	2%	-22%
O=C(CCc1cc2n(n1)CCCNC2)NCc1csc2c1CCCC2	i	?	0%	0%	-6%
O=C(NC1CCCC1)c1csc(N2CCN(c3ccccc3F)CC2)n1	i	i	25µM*	?	?
O=C(NCc1ccc(F)c(F)c1)c1nc2sccn2c1-c1ccccc1	nt	i	?	nt	?
O=C(NCC1CC1)c1csc(N2CCN(c3ccccc3F)CC2)n1	i	-1%	13µM*	-24%	35µM*
Cn1c([C@H]2CCN(Cc3cnc4ccccc4c3)C2)nc2ccccc21	i	i	?	-7%[70.6 µM]	71µM*
